A short description of assay [1]: A CellTox Green Cytotoxicity Assay to monitor cytotoxicity in HEK293 cells - 8 hour (AID 1224884). Also: nearly all actives have a fitted effect of over 35% in size. Also: potency is read from the fitted curve at half-maximal effect. In outline:
(§1)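 Read-out: fluorescence of a cell-impermeant cyanine dye staining DNA of dead cells, proportional to cytotoxicity. HEK293, 600 cells/well with reagent, compound (23 nL DMSO) added after 5 h; reads at 0, 8, 16, 24, 32, 40 h.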

Assay [2] in a line: qHTS RealTime-Glo MT Cell Viability Assay in HepG2 cells - 16 hour (AID 1224885). Also: nearly all actives have a fitted effect of over 50% in size. Also: potency is read from the fitted curve at half-maximal effect. In outline: (§2)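 Real-time, nonlytic viability: 600 HepG2 cells/well mixed with NanoLuc enzyme plus prosubstrate; 5 h settle, compound (DMSO) added by pintool; luminescence monitored over 40 h at 37 C.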
Assay [3] can be described thus: qHTS RealTime-Glo MT Cell Viability Assay in HEK293 cells - 24 hour (AID 1224886). Also: nearly all actives have a fitted effect of over 50% in size. Also: potency is read from the fitted curve at half-maximal effect. In outline:
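Cells + reagent dispensed (600 cells/well, HEK293) → 5 h at 37 C/5% CO2 → 23 nL compound in DMSO pinned → 40 h at 37 C → luminescence read at 0, 8, 16, 24, 32, 40 h.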
On the technique in general: Quantitative high-throughput screening tests each substance at several concentrations.

Assay [4] is described as follows: qHTS RealTime-Glo MT Cell Viability Assay in HEK293 cells - 8 hour (AID 1224887). Also: nearly all actives have a fitted effect of over 50% in size. Also: potency is read from the fitted curve at half-maximal effect. In outline: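 Luminescence readout at each listed time point; HEK293, 600 cells/well, RealTime-Glo MT reagent added with cells; compounds pinned (23 nL in DMSO) after 5 h at 37 C; continuous culture at 37 C.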
Assay [5] is described as follows: A CellTox Green Cytotoxicity Assay to monitor cytotoxicity in HEK293 cells - 16 hour (AID 1224888). Also: nearly all actives have a fitted effect of over 35% in size. In outline:
as §1

A short description of assay [6]: qHTS RealTime-Glo MT Cell Viability Assay in HepG2 cells - 0 hour (AID 1224889). Also: nearly all actives have a fitted effect of over 50% in size. The essentials:
as §2

A short description of assay [7]: A CellTox Green Cytotoxicity Assay to monitor cytotoxicity in HepG2 cells - 0 hour (AID 1224882). Also: nearly all actives have a fitted effect of over 35% in size. The essentials:
(§3)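 HepG2, 600 cells/well premixed w/ CellTox Green; 5 h settle, 37 C/5% CO2; pintool cpd add (DMSO); 37 C, 40 h; fluorescence read at 0, 8, 16, 24, 32, 40 h.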

Assay [8] can be described thus: A CellTox Green Cytotoxicity Assay to monitor cytotoxicity in HepG2 cells - 32 hour (AID 1224883). Also: nearly all actives have a fitted effect of over 50% in size. Also: potency is read from the fitted curve at half-maximal effect. In outline:
as §3

Assay [9] in a line: A CellTox Green Cytotoxicity Assay to monitor cytotoxicity in HepG2 cells - 8 hour (AID 1224890). Also: nearly all actives have a fitted effect of over 45% in size. In outline: as §3

Consider 19 compounds from PubChem BioAssay (Tox21).

Molecules are shown by their SMILES. Where “and” joins values, the source holds several entries; their conditions need not be identical. Identical values can stand only once. Results filed as inconclusive are left out. Where a structure was tested more than once in an assay, its records may differ in their call. Calls of active or inactive are those of the source. Calls follow the shape of the dose curve; as a rule, active = well fitted curve in the direction sought with a large enough effect in the repeat runs; inconclusive = weak or mixed curves; inactive = no such curve, though single readings can be large; an effect the other way counts as inactive or inconclusive.

As to `OCC1CO1` (centres undefined), the Potency in assay [1] is 44.4 µM (active) and inactive. Besides, the Potency entry in [2], in assay [3], in assay [4] and in [5] was “inactive” in each case. Besides, in assay [6], the compound was called inactive.

For the compound `C=CCSSCC=C`, the Potency result in assay [7], in [8], in assay [2], in [3], in assay [4] and in [5] was “inactive” each time. Also, the Potency entry in [9] was “inactive”. Moreover, the Potency in assay [1] is 54.9 µM (active).

In the case of `CC(O)CN1CCN(CC(=O)[O-])CCN(CC(=O)[O-])CCN(CC(=O)[O-])CC1.[Gd+3]` (centres undefined), the Potency result in assay [8], in assay [1], in [2], in [3], in assay [4] and in assay [5] was “inactive” each time. The Potency entry in [9] was “inactive”. Also, the result in assay [6] was inactive.

With `O=[N+]([O-])c1cc(Cl)c(Cl)cc1Cl`, the Potency entry in assay [7], in assay [8], in assay [1], in assay [2], in [4] and in assay [5] was “inactive” each time. Further, the Potency entry in [9] is “inactive”. In addition, the result in assay [6] was inactive.

For `CN(C)c1ccc(N=O)cc1`, the Potency entry in assay [7], in [1], in assay [5] and in assay [9] was “inactive” throughout. In addition, the Potency in assay [8] was 39 µM (active); in assay [2], 55.1 µM (active) and 43.6 µM (active); in [4] it was 15.5 µM (active) and 21.9 µM (active).

On to `C=CCOCC1CO1` (centres undefined), for which the Potency entry in [8], in assay [1], in [2], in assay [3], in assay [4] and in [5] was “inactive” throughout. For the same compound, the Potency result in assay [9] is “inactive”. For the same compound, the result in [6] was inactive.

As to `CC1(C)CC(=O)CC(C)(C)N1[O]`, the Potency entry in assay [7], in assay [8], in assay [1], in assay [2], in [4] and in [5] was “inactive” each time. Besides, the Potency result in assay [9] is “inactive”. For the same compound, in [6], the outcome was inactive.

For `NC(=S)c1c(Cl)cccc1Cl`, the Potency result in assay [7], in [8], in [1], in assay [2], in assay [4] and in [5] was “inactive” throughout. For the same compound, the Potency result in assay [9] was “inactive”.

For the compound `C=CCN1C[C@H](C)N([C@H](c2ccc(C(=O)N(CC)CC)cc2)c2cccc(OC)c2)C[C@H]1C`, the Potency result in assay [7], in [1], in assay [2], in [4], in assay [5] and in [9] was “inactive” in each case. In addition, the outcome in [6] was inactive.

Take `CC(Cl)C(=O)O` (centres undefined): the Potency entry in assay [7], in assay [8], in assay [1], in assay [3], in assay [4] and in [5] was “inactive” each time. Moreover, in [9], the Potency result was “inactive”. In assay [6], the outcome was inactive.

For the compound `O=C(CCl)CCl`, the Potency entry in [7], in assay [1], in [4], in assay [5] and in [9] was “inactive” throughout. Moreover, the Potency was 22.7 µM (active) in assay [8]; 18 µM (active) and 19.5 µM (active) in assay [3]. Further, the outcome in [6] was inactive.

For the compound `CCCCCl`, the Potency result in assay [7], in assay [8], in assay [1], in assay [2], in assay [4] and in assay [5] was “inactive” in each case. The Potency result in assay [9] was “inactive”. In assay [6], the compound was called inactive.

On to `C#C[C@]1(O)CC[C@H]2[C@@H]3CCC4=CC(=O)CCC4=C3C=C[C@@]21CC`, for which the Potency result in assay [7], in assay [1], in assay [2], in assay [4], in [5] and in assay [9] was “inactive” each time.

With `c1ccc2c(c1)sc1ccccc12`, the Potency entry in assay [7], in assay [1], in assay [2], in assay [4], in [5] and in assay [9] was “inactive” throughout.

With `CCCCCCCCCCCCN(C)C`, the Potency entry in [8], in assay [1], in assay [2], in [3], in assay [4] and in assay [5] was “inactive” each time. Moreover, the Potency entry in [9] was “inactive”.

For `CN(C)N`, the Potency result in assay [7], in assay [2], in [3], in assay [4] and in [9] was “inactive” throughout. Besides, the outcome in assay [6] was inactive.

With `COc1ccc2c(c1OC)C(=O)O[C@H]2[C@@H]1c2cc3c(cc2CCN1C)OCO3`, the Potency entry in [8], in [1], in [2], in [3], in assay [4] and in assay [5] was “inactive” each time. For the same compound, in [9], the Potency result was “inactive”. Further, the result in assay [6] was inactive.

In the case of `O=C(O)c1cc(I)cc(I)c1I`, the Potency entry in assay [8], in [1], in assay [2], in [4], in [5] and in assay [9] was “inactive” in each case. Besides, the compound was called inactive in assay [6].

For `C[C@H]1O[C@H](OC2[C@@H](O)[C@@H](O)C(O)[C@H](O)[C@H]2O)[C@@H](N)C[C@@H]1N=C(N)C(=O)O` (some centres undefined), the Potency result in assay [7], in assay [8], in assay [1], in assay [3], in assay [4] and in assay [5] was “inactive” in each case. For the same compound, the Potency entry in assay [9] was “inactive”. In addition, the compound was called inactive in assay [6].
